Measured values from PubChem BioAssay (EPA / NIEHS).
The source holds several records for some structures; these can differ, active in one and inactive in another. The source made the active and inactive calls. The calls were made as follows: active = hit-call score of the fitted dose curve at least 0.9, where 1 is the maximum; inactive = score below 0.9.

Key:
[1] = read-out: Interleukin-1 alpha (IL1a), IL1A (gene 3552); assay: BSK_KF3CT_IL1a: BioMAP Diversity Plus: KF3CT Assay for Interleukin-1 alpha (IL1a) Biomarker Activity (AID 2283070); settings: primary human keratinocytes with fibroblasts; actives raise or lower the signal
Outline: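 Primary skin co-culture (keratinocytes, foreskin fibroblasts), 24 h exposure; ELISA for IL-1a; bidirectional curve fit vs DMSO.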

[2] = read-out: TIMP metallopeptidase inhibitor 2 (TIMP2), TIMP2 (gene 7077); assay: BSK_KF3CT_TIMP2: BioMAP Diversity Plus: KF3CT Assay for TIMP metallopeptidase inhibitor 2 (TIMP2) Biomarker Activity (AID 2283071); settings: primary human keratinocytes with fibroblasts; actives raise or lower the signal
Outline: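 Measurements come from ELISA detection of TIMP-2 at 24 hours in a dosed human keratinocyte and foreskin fibroblast co-culture. DMSO serves as negative control and baseline.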

[3] = read-out: C-C motif chemokine 2 (Homo sapiens) (UniProt P13500); assay: BSK_KF3CT_MCP1: BioMAP Diversity Plus: KF3CT Assay for Monocyte Chemoattractant Protein 1 (MCP1/CCL2) Biomarker Activity (AID 2283073); settings: primary human keratinocytes with fibroblasts; actives raise or lower the signal
Outline: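 Biomarker MCP-1 is measured by ELISA in primary human keratinocytes co-cultured with foreskin fibroblasts, 24 h after chemical treatment; DMSO serves as the negative control and activity baseline.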

[4] = read-out: Matrix Metallopeptidase 9 (MMP9), MMP9 (gene 4318); assay: BSK_KF3CT_MMP9: BioMAP Diversity Plus: KF3CT Assay for Matrix Metallopeptidase 9 (MMP9) Biomarker Activity (AID 2283074); settings: primary human keratinocytes with fibroblasts; actives raise or lower the signal;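 as to AC50: MMP9 protein level quantified by ELISA in the co-culture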
Outline: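 ELISA read-out of MMP-9 at 24 h post-dosing in a co-culture of human skin keratinocytes and foreskin fibroblasts. Gain or loss of signal was fitted in both directions against DMSO.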

[5] = read-out: urokinase plasminogen activator (uPA), PLAU (gene 5328); assay: BSK_KF3CT_uPA: BioMAP Diversity Plus: KF3CT Assay for urokinase plasminogen activator (uPA) Biomarker Activity (AID 2283075); settings: primary human keratinocytes with fibroblasts; actives raise or lower the signal
Outline: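 Skin co-culture (keratinocytes + foreskin fibroblasts), human primary; 24 h post-dose; uPA by ELISA; gain/loss fit vs DMSO baseline.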

CD40, CD40 (gene 958) [6] = assay: BSK_LPS_CD40: BioMAP Diversity Plus: LPS Assay for CD40 Biomarker Activity (AID 2283076); settings: primary human HUVEC with PBMC; actives raise or lower the signal
Outline: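 Using a multiplexed primary human co-culture (umbilical vein endothelium plus PBMC), CD40 was read by ELISA 24 h after dosing, with cytotoxicity tracked by sulforhodamine B staining of parallel cultures and activity fitted bidirectionally versus DMSO.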

[7] = read-out: E-selectin (Homo sapiens) (UniProt P16581); assay: BSK_LPS_Eselectin: BioMAP Diversity Plus: LPS Assay for Eselectin Biomarker Activity (AID 2283077); settings: primary human HUVEC with PBMC; actives raise or lower the signal
Outline: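 Dose chemical onto LPS-driven HUVEC/PBMC co-culture; after 24 h, run ELISA for E-selectin; fit up- and down-going responses relative to DMSO control.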

[8] = read-out: Interleukin-8 (IL8), CXCL8 (gene 3576); assay: BSK_LPS_IL8: BioMAP Diversity Plus: LPS Assay for Interleukin-8 (IL8) Biomarker Activity (AID 2283078); settings: primary human HUVEC with PBMC; actives raise or lower the signal
Outline: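 In this LPS system, chemical-treated human umbilical vein endothelium/PBMC co-cultures were harvested at 24 h for IL-8 ELISA.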

[9] = BSK_LPS_SRB: Viability Assessment in the BioMAP Diversity Plus: LPS Assay (AID 2283079); settings: primary human HUVEC with PBMC;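 also: total protein by sulforhodamine B absorbance as a cytotoxicity measure; measured one day after compound addition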
Outline: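 Cytotoxicity endpoint in human endothelial–PBMC co-culture: 24 h exposure, then SRB (0.1%) staining, 560 nm read.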

[10] = read-out: Interleukin-1 alpha (IL1a), IL1A (gene 3552); assay: BSK_LPS_IL1a: BioMAP Diversity Plus: LPS Assay for Interleukin-1 alpha (IL1a) Biomarker Activity (AID 2283080); settings: primary human HUVEC with PBMC; actives raise or lower the signal
Outline: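 Primary human HUVEC and PBMC co-culture stimulated with LPS is dosed and harvested at 24 h. Both increases and decreases in ELISA-measured IL-1a are scored relative to DMSO.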

[11] = read-out: Monocyte Chemoattractant Protein-1 (MCP1), CCL2 (gene 6347); assay: BSK_LPS_MCP1: BioMAP Diversity Plus: LPS Assay for Monocyte Chemoattractant Protein-1 (MCP1) Biomarker Activity (AID 2283081); settings: primary human HUVEC with PBMC; actives raise or lower the signal
Outline: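 Values derive from bidirectional fitting against DMSO of ELISA-measured MCP-1 in a human primary endothelial and mononuclear cell co-culture, 24 h after chemical addition under LPS activation.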

[12] = BSK_LPS_PGE2: BioMAP Diversity Plus: LPS Assay for Prostaglandin E2 (PGE2) Biomarker Activity (AID 2283082); settings: primary human HUVEC with PBMC; actives raise or lower the signal;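 as to AC50: secreted prostaglandin E2 measured by ELISA in LPS-stimulated co-culture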
Outline: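 Primary human endothelial cells and blood mononuclear cells, co-cultured with LPS, receive test chemical; PGE2 ELISA follows at 24 h, with SRB-stained parallel cultures flagging cytotoxicity.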

[13] = read-out: Macrophage colony-stimulating factor (MCSF), CSF1 (gene 1435); assay: BSK_LPS_MCSF: BioMAP Diversity Plus: LPS Assay for Macrophage colony-stimulating factor (MCSF) Biomarker Activity (AID 2283083); settings: primary human HUVEC with PBMC; actives raise or lower the signal
Outline: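 Bidirectional fit versus DMSO of ELISA-measured M-CSF in co-cultured human umbilical vein endothelial cells and PBMC, sampled 24 h after dosing.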

[14] = read-out: Tissue Factor, F3 (gene 2152); assay: BSK_LPS_TissueFactor: BioMAP Diversity Plus: LPS Assay for Tissue Factor Biomarker Activity (AID 2283084); settings: primary human HUVEC with PBMC; actives raise or lower the signal
Outline: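 Read-out: CD142 ELISA, 24 h. System: LPS-driven human endothelial/PBMC co-culture. Analysis: up- or down-signal fitted against DMSO.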

[15] = read-out: Tumor necrosis factor (Homo sapiens) (UniProt P01375); assay: BSK_LPS_TNFa: BioMAP Diversity Plus: LPS Assay for Tumour Necrosis Factor alpha (TNFa) Biomarker Activity (AID 2283085); settings: primary human HUVEC with PBMC; actives raise or lower the signal
Outline: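 ELISA-based TNFa endpoint in a human endothelial–PBMC co-culture sampled 24 h post-exposure. Curves were fitted in both directions using DMSO as baseline of activity.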

[16] = read-out: Vascular cell adhesion molecule 1 (VCAM1), VCAM1 (gene 7412); assay: BSK_LPS_VCAM1: BioMAP Diversity Plus: LPS Assay for Vascular cell adhesion molecule 1 (VCAM1) Biomarker Activity (AID 2283086); settings: primary human HUVEC with PBMC; actives raise or lower the signal
Outline: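 Measured by ELISA: VCAM-1 in LPS-activated HUVEC/PBMC co-cultures 24 h after treatment. Values reflect bidirectional fitting with DMSO as baseline.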

CD38, CD38 (gene 952) = assay: BSK_SAg_CD38: BioMAP Diversity Plus: SAg Assay for CD38 Biomarker Activity (AID 2283087); settings: primary human HUVEC with PBMC; actives raise or lower the signal
Outline: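 Measures CD38 on a human endothelial/PBMC co-culture driven by SEB and TSST-1, 24 h after compound exposure, using ELISA with fluorescence detection; DMSO defines baseline for bidirectional curve fitting.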

CD40, CD40 (gene 958) [17] = assay: BSK_SAg_CD40: BioMAP Diversity Plus: SAg Assay for CD40 Biomarker Activity (AID 2283088); settings: primary human HUVEC with PBMC; actives raise or lower the signal
Outline: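 Endpoint derived by fitting increases or decreases versus DMSO controls. CD40 is detected by fluorescence ELISA in a human vascular co-culture of endothelium and PBMC at 24 h.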

[18] = read-out: Transforming growth factor beta 1 (TGFb1), TGFB1 (gene 7040); assay: BSK_KF3CT_TGFb1: BioMAP Diversity Plus: KF3CT Assay for Transforming growth factor beta 1 (TGFb1) Biomarker Activity (AID 2283072); settings: primary human keratinocytes with fibroblasts; actives raise or lower the signal
Outline: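 TGF-b1 ELISA on a 24 h dosed co-culture of human keratinocytes and foreskin fibroblasts; cytotoxicity tracked in parallel cultures by SRB staining.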

CD69, CD69 (gene 969) = assay: BSK_SAg_CD69: BioMAP Diversity Plus: SAg Assay for CD69 Biomarker Activity (AID 2283089); settings: primary human HUVEC with PBMC; actives raise or lower the signal
Outline: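 ELISA, fluorescence read-out: CD69 on human umbilical vein endothelial cell + PBMC co-culture, 24 h post-dosing. Gain or loss of signal fitted bidirectionally against DMSO baseline.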

Measured: AC50

Chain of Tumor necrosis factor (Homo sapiens) (P01375 whole entry, looked up): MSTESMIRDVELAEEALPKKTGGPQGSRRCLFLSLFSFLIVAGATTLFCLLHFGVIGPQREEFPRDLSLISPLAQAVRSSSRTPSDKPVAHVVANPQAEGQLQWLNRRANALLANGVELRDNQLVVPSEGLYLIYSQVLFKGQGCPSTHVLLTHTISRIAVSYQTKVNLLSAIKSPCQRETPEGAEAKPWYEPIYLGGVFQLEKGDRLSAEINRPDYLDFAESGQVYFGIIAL
Chain of E-selectin (Homo sapiens) (P16581 whole entry, looked up): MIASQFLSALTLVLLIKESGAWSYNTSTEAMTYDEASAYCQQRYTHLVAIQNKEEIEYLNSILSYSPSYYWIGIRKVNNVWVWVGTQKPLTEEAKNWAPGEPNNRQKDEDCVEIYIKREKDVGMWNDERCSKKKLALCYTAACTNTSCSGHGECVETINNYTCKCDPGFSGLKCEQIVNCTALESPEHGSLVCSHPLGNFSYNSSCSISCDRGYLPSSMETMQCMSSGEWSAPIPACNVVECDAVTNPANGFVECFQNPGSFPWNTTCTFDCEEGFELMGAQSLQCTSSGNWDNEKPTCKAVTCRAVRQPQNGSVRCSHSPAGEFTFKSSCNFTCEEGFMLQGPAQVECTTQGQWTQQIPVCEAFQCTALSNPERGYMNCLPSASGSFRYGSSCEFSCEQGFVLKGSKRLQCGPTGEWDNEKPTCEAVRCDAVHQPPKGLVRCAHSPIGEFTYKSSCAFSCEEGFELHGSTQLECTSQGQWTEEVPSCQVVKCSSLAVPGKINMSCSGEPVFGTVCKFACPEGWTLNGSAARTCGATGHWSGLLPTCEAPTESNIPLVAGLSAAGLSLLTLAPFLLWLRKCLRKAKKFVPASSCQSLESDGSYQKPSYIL

Cc1ccc(S(=O)(=O)OCC(F)(F)C(F)(F)C(F)(F)C(F)(F)C(F)(F)C(F)F)cc1
active: [4] 10.8 µM | CD40, CD40 (gene 958) [6] 30 µM
inactive: [1] | [2] | [3] | [4] | [5] | CD40, CD40 (gene 958) [6] | [7] | [8] | [9] | [10] | [11] | [12] | [13] | [14] | [15] | [16] | CD38, CD38 (gene 952) | CD40, CD40 (gene 958) [17]

CC(CCl)OP(=O)(OC(C)CCl)OC(C)CCl (stereo unspecified)
inactive: [1] | [2] | [18] | [3] | [4] | [5] | CD40, CD40 (gene 958) [6] | [7] | [8] | [9] | [10] | [11] | [12] | [13] | [14] | [15] | [16] | CD38, CD38 (gene 952) | CD40, CD40 (gene 958) [17] | CD69, CD69 (gene 969)

CS(C)(=O)=O
inactive: [1] | [2] | [18] | [3] | [4] | CD40, CD40 (gene 958) [6] | [7] | [8] | [9] | [10] | [12] | [13] | [14] | [15] | [16] | CD38, CD38 (gene 952) | CD40, CD40 (gene 958) [17] | CD69, CD69 (gene 969)

CCN(CC)c1ccc2c(C)cc(=O)oc2c1
active: [12] 6.52 µM
inactive: [1] | [2] | [18] | [3] | [4] | [5] | CD40, CD40 (gene 958) [6] | [7] | [8] | [9] | [10] | [13] | [14] | [15] | [16] | CD38, CD38 (gene 952) | CD40, CD40 (gene 958) [17]
